Drawing on PubChem BioAssay (NCATS), this text covers Potency and activity change, negative = cytotoxicity for 14 compounds.

Inconclusive results are not listed. Where a call stands in place of a potency, no number is given. Values without a mark were called inactive. The source made the active and inactive calls. The call rests on the fitted dose curve; in most records, active means well fitted inhibition curve with a large enough effect; inconclusive means small, poorly fitted or top-dose-only effect; inactive means flat fitted curve, though single readings scatter.
Potency means the concentration at half of the fitted maximal effect.

This test is described as follows: P-glycoprotein substrates identified in KB-8-5-11 adenocarcinoma cell line, qHTS therapeutic library screen (AID 1346987). Further: nearly all actives have a fitted effect of over 65% in size. The following applies: KB-8-5-11 (P-gp overexpressing) viability, CellTiter-Glo, 72 h; series mostly up to 44.5 µM. In a few lines:
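KB-8-5-11, a colchicine-selected P-gp-overexpressing KB-3-1 subline, was grown without colchicine for the assay. Cells were seeded at 500 cells/well, dosed in concentration-response and incubated 72 h at 37 degree C, 5% CO2. Viability was read by CellTiter-Glo luminescence.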
For orientation: Quantitative high-throughput screening tests each substance at several concentrations.
As to `C=C1C(=O)OC2/C=C(\C)CC/C=C(\C)CC(OC(C)=O)C12` (centres undefined), the Potency entry was “inactive”.

Turning to `O=C(Nc1ccc(Cl)cc1)Nc1cccc(-c2cccc(N3CCCC3)n2)c1`, the Potency is 20.6 µM (active).

As for `Nc1c(CC(=O)O)cccc1C(=O)c1ccccc1`, the Potency result is “inactive”.

Take `CCCN(CC)C(CC)C(=O)Nc1c(C)cccc1C` (centres undefined): the Potency entry is “inactive”.

`CC[C@@H](Nc1c(Nc2cccc(C(=O)N(C)C)c2O)c(=O)c1=O)c1cc(C(C)C)co1`: the Potency entry was “inactive”.

`O=C(Nc1ncc([N+](=O)[O-])s1)c1ccccc1O`: the Potency was 5.8 µM (active).

Consider `COc1ccnc(CS(=O)c2nc3cc(OC(F)F)ccc3[nH]2)c1OC` (centres undefined), for which the Potency result is “inactive”.

`COc1cc(/C=N\NC(=O)c2ccc3c(c2)OCO3)ccc1OCc1ccccc1`: the Potency result is “inactive”.

For the compound `CC#CCC(C)[C@H](O)/C=C/[C@@H]1[C@H]2C/C(=C/CCCC(=O)O)C[C@H]2C[C@H]1O` (some centres undefined), the Potency result is “inactive”.

On to `CS/C=C/C(=O)O[C@@H]1CCC2=CC(=O)C(=C(C)C)C[C@]2(C)[C@H]1C`, for which the Potency entry was “inactive”.

For the compound `CN(C)CC#CCCC(=O)C(O)(c1ccccc1)C1CCC1` (centres undefined), the Potency result is “inactive”.

For the compound `C1CNCCN1`, the Potency entry is “inactive”.

Take `CCC[C@@]1(CCc2ccccc2)CC(O)=C([C@H](CC)c2cccc(NS(=O)(=O)c3ccc(C(F)(F)F)cn3)c2)C(=O)O1`: the Potency result is “inactive”.

Regarding `C=CC(C)(O)CC/C=C(\C)C(=O)OC1C(O)C(CO)OC(OC(=O)C23CCC(C)(C)CC2C2=CCC4C5(C)CCC(OC6OC(COC7OCC(OC(C)=O)C(O)C7OC7OC(COC(C)=O)C(O)C(O)C7OC(C)=O)C(O)C(O)C6OC6OCC(O)C(O)C6O)C(C)(C)C5CCC4(C)C2(C)C(O)C3O)C1OC1OCC(OC2OCC(O)C(OC3OCC(O)C(O)C3O)C2O)C(O)C1O` (centres undefined), the activity change, negative = cytotoxicity was -2.64% [at 5.11 µM].
